{"source": "PubChem BioAssay AID588342", "about": "(National Center for Advancing Translational Sciences (NCATS), 2011)", "note": "Screen size: about 360,000 compounds; about 25,000 (6.9%) were called active. A call without a number means that no potency is given here. Roughly 9% stayed inconclusive and do not appear here. The full list was thinned out, with actives kept by preference. A number with no mark means an inactive call. Calls follow the shape of the dose curve; as a rule, active = well fitted inhibition curve with a large enough effect; inconclusive = small, poorly fitted or top-dose-only effect; inactive = flat fitted curve, though single readings scatter. Potency is read from the fitted curve at half-maximal effect."}
{"molecular_target": "Luciferin 4-monooxygenase (Photinus pyralis) (UniProt P08659)", "sequence (P08659 whole entry, looked up)": "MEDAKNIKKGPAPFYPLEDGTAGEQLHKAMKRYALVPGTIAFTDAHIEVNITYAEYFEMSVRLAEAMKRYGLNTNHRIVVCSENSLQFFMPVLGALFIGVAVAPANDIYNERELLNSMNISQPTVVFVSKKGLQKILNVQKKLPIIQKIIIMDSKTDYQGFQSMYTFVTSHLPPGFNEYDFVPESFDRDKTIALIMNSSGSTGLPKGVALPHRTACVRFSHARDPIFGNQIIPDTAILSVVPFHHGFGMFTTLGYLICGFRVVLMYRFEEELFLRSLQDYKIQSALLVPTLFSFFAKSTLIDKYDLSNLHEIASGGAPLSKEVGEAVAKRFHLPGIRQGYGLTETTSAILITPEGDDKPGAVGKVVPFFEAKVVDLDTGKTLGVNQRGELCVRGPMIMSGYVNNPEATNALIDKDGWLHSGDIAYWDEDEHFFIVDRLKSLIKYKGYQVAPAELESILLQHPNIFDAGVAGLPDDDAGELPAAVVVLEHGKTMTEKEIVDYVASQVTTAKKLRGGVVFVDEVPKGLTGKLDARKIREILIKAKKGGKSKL", "test": "qHTS profiling assay for firefly luciferase inhibitor/activator using purifed enzyme and Km concentrations of substrates (counterscreen for miR-21 project); also: nearly all actives have a fitted effect of over 55% in size", "details": "purified FLuc, luminescence inhibition; series mostly up to 57.5 µM", "summary_of_the_method": "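Purified P. pyralis luciferase (10nM final) with 10uM D-luciferin and 10uM ATP (Km levels) in 50mM Tris acetate pH 7.5, 10mM Mg acetate, 0.01% Tween-20, 0.05% BSA; qHTS 6-point titration, ~60 µM downward; luminescence read.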"}
{"smiles": "Cc1ccc(NC(=S)NCc2ccccc2Cl)c(C)c1", "Potency": "inactive"}
{"smiles": "Cc1nn(CC(=O)Nc2ccc(F)cc2)c(=O)c2ccccc12", "Potency": "inactive"}
{"smiles": "Cc1cc(-n2nc(C)cc2C)n2ncc(-c3ccccc3)c2n1", "Potency": "inactive"}
{"smiles": "CO/N=C/CC(=O)c1ccc(OC)cc1", "Potency": "inactive"}
{"smiles": "CCC(C)C(N=C1NS(=O)(=O)c2ccccc21)C(=O)N1CCC(C)CC1", "note": "(centres undefined)", "Potency": "inactive"}
{"smiles": "Cc1ccc2[nH]c3c(=O)n(CC(=O)NC(C)C)ncc3c2c1", "Potency": "inactive"}
{"smiles": "O=C(Nc1nnc(S(=O)(=O)N2CCCc3ccccc32)s1)c1cccc(F)c1", "Potency": "inactive"}
{"smiles": "COc1ccc(Cn2c(-c3ccc(Cl)cc3)c[n+]3ccccc23)cc1", "Potency": "19 µM (active)"}
{"smiles": "COc1ccc(-c2cc(C(=O)N(C)Cc3ccccc3)c3ccccc3n2)cc1", "Potency": "10.7 µM (active)"}
{"smiles": "O=C(c1ccc(Cl)c(S(=O)(=O)N2CCCCCC2)c1)N1CCN(c2ccc(O)cc2)CC1", "Potency": "inactive"}
{"smiles": "CCOC(=O)c1c(C)[nH]c(C(=O)OCC(=O)c2ccc(OC)cc2OC)c1C", "Potency": "inactive"}
{"smiles": "O=C(OCc1cc(=O)n2ccsc2n1)C1(c2ccc(Cl)cc2)CC1", "Potency": "inactive"}
{"smiles": "Cc1cccc(CNC(=O)c2cnc3sc(N4CCCCC4)nn3c2=O)c1", "Potency": "inactive"}
{"smiles": "C/C(=N\\NC(=O)c1ccc2ccccc2c1)c1cccnc1", "Potency": "19 µM (active)"}
{"smiles": "Clc1ccc(CSc2nncn3c2cc2occc23)cc1", "Potency": "inactive"}
{"smiles": "N#Cc1c(NC(=O)CCCl)sc2c1CCCCC2", "Potency": "inactive"}
{"smiles": "Cc1c(Br)c([N+](=O)[O-])nn1CC(=O)N1CCN(Cc2ccccc2)CC1", "Potency": "13.5 µM (active)"}
{"smiles": "COc1cc(Nc2nc(-c3ccc(OC)c(OC)c3)nc3ccccc23)cc(OC)c1", "Potency": "inactive"}
{"smiles": "COc1ccc(NC(=O)NC(C)c2c(-n3cccc3)sc(C)c2C)cc1OC", "note": "(centres undefined)", "Potency": "inactive"}
{"smiles": "COc1cccc(CNCc2c(C(=O)O)n(Cc3ccc(C)cc3)c3cc(C)ccc23)c1OC", "Potency": "inactive"}
{"smiles": "CCCc1nn2c(=O)cc(COC(=O)c3ccc(NC(=O)COc4ccc(F)cc4)cc3)nc2s1", "Potency": "inactive"}
{"smiles": "O=C(Nc1ccc(C(F)(F)F)cc1)c1cccc(-n2cnnn2)c1", "Potency": "inactive"}
{"smiles": "CCCc1nc2c(C)cc(-c3nc4ccccc4n3C)cc2n1Cc1ccc(-c2ccccc2C(=O)O)cc1", "Potency": "13.5 µM (active)"}
{"smiles": "COc1cc(C(=O)NC(=S)NCc2ccco2)cc(OC)c1OC", "Potency": "inactive"}
{"smiles": "COc1ccc(CCNC(=O)CCc2ccccc2O)cc1OC", "Potency": "inactive"}
{"smiles": "CN(C(=O)c1cccc(OC2CCN(S(=O)(=O)N(C)C)CC2)c1)C1CCOC1", "note": "(centres undefined)", "Potency": "inactive"}
{"smiles": "CCC1=NN2C(=N)/C(=C/c3cc(C)n(-c4ccccc4)c3C)C(=O)N=C2S1", "Potency": "26.9 µM (active)"}
{"smiles": "N#CCC(=O)Nc1ccc(C(=O)OCC(=O)Nc2sc3c(c2C#N)CCCC3)cc1", "Potency": "inactive"}
{"smiles": "Cc1nc2nc(SCC(=O)NC3CCC(C)CC3)nn2c(C)c1Cc1ccccc1Cl", "note": "(centres undefined)", "Potency": "inactive"}
{"smiles": "Cn1c(C(=O)Nc2cccc(C(F)(F)F)c2)cc2c(=O)n3ccccc3nc21", "Potency": "inactive"}
{"smiles": "COc1ccc(S(=O)(=O)NCC(c2ccc(N(C)C)cc2)N2CCc3ccccc32)cc1OC", "note": "(centres undefined)", "Potency": "inactive"}
{"smiles": "Cn1c(S(=O)(=O)O)nc2ccccc21", "Potency": "inactive"}
{"smiles": "O=C(NNC(=S)Nc1ccc(Br)cc1Cl)c1ccco1", "Potency": "16.9 µM (active)"}
{"smiles": "Cc1ccc2c(c1)N(CC(=O)NCC1CCCO1)C(=O)CO2", "note": "(centres undefined)", "Potency": "inactive"}
{"smiles": "CC(=O)c1cnc(-c2ccccc2)s1", "Potency": "inactive"}
{"smiles": "O=C(COc1ccc(/C=N/NC(=O)c2ccc(O)cc2)cc1)Nc1ccc([N+](=O)[O-])cc1", "Potency": "inactive"}
{"smiles": "CC(C)(C)NC(=O)NC(=O)COC(=O)CCC1CCCCC1", "Potency": "inactive"}
{"smiles": "O=C(COC(=O)C1CCCCC1)Nc1ccc([N+](=O)[O-])cc1", "Potency": "16.9 µM (active)"}
{"smiles": "Cc1ccccc1C(=O)Nc1ccccc1NC(=O)c1ccccc1C", "Potency": "inactive"}
{"smiles": "Cc1ccnc(NC(=O)c2ccoc2C)c1", "Potency": "16.9 µM (active)"}
{"smiles": "COC(=O)[C@H](Cc1ccccc1)NC(=O)Nc1ccc(OC)cc1", "Potency": "inactive"}
{"smiles": "c1ccc2c(CSCc3nc4ccccc4[nH]3)cccc2c1", "Potency": "10.7 µM (active)"}
{"smiles": "Cc1cc(C)cc(NC(=O)NC2CCN(CC(=O)Nc3cccc(Cl)c3C)CC2)c1", "Potency": "inactive"}
{"smiles": "COc1cc(C#Cc2ccc3cc(CCCO)oc(=O)c3c2)cc(OC)c1", "Potency": "4.78 µM (active)"}
{"smiles": "O=c1ccc2cc(S(=O)(=O)N3CCN(c4ccccc4)CC3)ccc2o1", "Potency": "inactive"}
{"smiles": "CN(C)c1ccc(C(CNS(=O)(=O)c2cc(F)ccc2F)N2CCOCC2)cc1", "note": "(centres undefined)", "Potency": "inactive"}
{"smiles": "CCOC(=O)c1c(N)c(C#N)nn1-c1ccccc1C(=O)OC", "Potency": "inactive"}
{"smiles": "CNC(=O)n1ccc(C(=O)N2CCCCC2)n1", "activity change, negative = inhibition": "2.3% [at 2.3 µM]"}
{"smiles": "CCc1ccc2oc(-c3ccc(N)cc3)nc2c1", "Potency": "0.19 µM (active)"}
{"smiles": "CN=C1C=C/C(=N/N=c2\\ccn(O)cc2C)C=C1C", "Potency": "15.1 µM (active)"}
{"smiles": "O=C(COC(=O)CNC(=O)c1ccco1)Nc1ccc(F)cc1", "Potency": "inactive"}
{"smiles": "COc1ccc(C2=CC(c3cccc(OC)c3)n3nnnc3N2)cc1", "note": "(centres undefined)", "Potency": "inactive"}
{"smiles": "Cc1ccc(CSc2oc(-c3cccs3)nc2S(=O)(=O)c2ccc(C)cc2)cc1", "Potency": "inactive"}
{"smiles": "O=C(NCc1ccco1)c1sc2cccc(F)c2c1Cl", "Potency": "inactive"}
{"smiles": "Cc1ccc(C)c(S(=O)(=O)n2nc(C)c(S(=O)(=O)N3CCC(C)CC3)c2C)c1", "Potency": "inactive"}
{"smiles": "O=C(O)c1cc(S(=O)(=O)Nc2ccc3cn[nH]c3c2)ccc1Br", "Potency": "inactive"}
{"smiles": "CCc1ccccc1N1CC(c2nc3ccccc3n2CCCCOc2ccccc2)CC1=O", "note": "(centres undefined)", "Potency": "inactive"}
{"smiles": "O=C(NCc1ccccn1)c1cc(-c2ccccc2Cl)on1", "Potency": "10.7 µM (active)"}
{"smiles": "O=C(Nc1ccc(NC(=O)c2ccccc2F)cc1)c1ccccc1F", "Potency": "inactive"}
{"smiles": "Cc1ccn(CCC(=O)N2c3ccccc3CC2C)n1", "note": "(centres undefined)", "Potency": "inactive"}
{"smiles": "CC(C)(C)OC(=O)N1CCC(C(=O)NNC(=O)c2ccc(Cl)cc2Cl)CC1", "Potency": "inactive"}
{"smiles": "CC(C)(C)c1ccc(C(=O)NCC(c2ccco2)S(=O)(=O)c2ccc(F)cc2)cc1", "note": "(centres undefined)", "Potency": "inactive"}
{"smiles": "Cc1ccc(C(=O)N/N=C/c2sc(=O)n(Cc3cccc(C(=O)O)c3)c2Cl)cc1", "Potency": "16.9 µM (active)"}
{"smiles": "Cc1ccc(NC(=O)c2cc(S(=O)(=O)NCCC3=CCCCC3)ccc2F)cc1C", "Potency": "inactive"}
{"smiles": "Cc1cccc(N2CCN(c3c(CN4CCCC4)c(=O)oc4ccccc34)CC2)c1C", "Potency": "inactive"}
{"smiles": "Cc1nc2ccc(C(=O)N3CCSCC3)cc2s1", "Potency": "inactive"}
{"smiles": "Cc1ccccc1CNC(=O)CCc1cn(Cc2ccccc2C)c2ccccc12", "Potency": "inactive"}
{"smiles": "O=C(Nc1ccc(NC(=O)c2cccs2)cc1)c1ccc2ccccc2c1", "Potency": "inactive"}
{"smiles": "O=C(Nc1ccncc1)c1cc(-c2ccccn2)nc2ccc(Br)cc12", "Potency": "inactive"}
{"smiles": "Cc1cc(C)n(CCNS(=O)(=O)c2ccc(Cl)cc2)n1", "Potency": "inactive"}
{"smiles": "Cc1ccc(CNC(=O)Cc2cn(C)c3ccccc23)cc1", "Potency": "15.1 µM (active)"}
{"smiles": "Cc1ccc(NC(=O)CCNC(=O)c2ccc([N+](=O)[O-])cc2)cc1S(=O)(=O)N1CCOCC1", "Potency": "inactive"}
{"smiles": "O=C(Nc1cccc(F)c1)NC1CCCc2ccccc21", "note": "(centres undefined)", "Potency": "inactive"}
{"smiles": "Cc1cccc(C(C)C)c1NC(=O)C(NS(=O)(=O)c1cccc2nsnc12)c1ccccc1", "note": "(centres undefined)", "Potency": "inactive"}
